# In PubChem BioAssay (NCATS):
# Inconclusive results are not listed. Where a call stands in place of a potency, no number is given. A number with no mark means an inactive call. Active and inactive are the calls of the source. Calls come from the whole dose curve; as a rule, active = well fitted curve in the direction sought with a large enough effect; inconclusive = small, poorly fitted or top-dose-only effect, or another doubt; inactive = no such curve, though single readings can be large; an effect the other way counts as inactive or inconclusive.
# What was measured:
# [1] = qHTS of pediatric cancer cell lines to identify multiple opportunities for drug repurposing: Confirmatory screen for Rh18 cells (AID 1347125); note: nearly all actives have a fitted effect of over 55% in size
# Summary of the method: (§1)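 Cells (500-1,000/well) rested 5 h, then received compounds for 48 h; metabolically active cells were measured by CellTiter-Glo luminescence. Final concentrations spanned up to 46 µM (MIPE, 11-point) or 0.59 nM-46 µM (NPC, 8-point) in primary screens, 11-point in follow-ups.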
# [2] = qHTS of pediatric cancer cell lines to identify multiple opportunities for drug repurposing: Confirmatory screen for Rh30 cells (AID 1347126); note: nearly all actives have a fitted effect of over 55% in size; note: potency is the fitted concentration of half-maximal effect
# Summary of the method: as §1
# [3] = qHTS of pediatric cancer cell lines to identify multiple opportunities for drug repurposing: Confirmatory screen for Saos-2 cells (AID 1347127); note: nearly all actives have a fitted effect of over 60% in size; note: potency is the fitted concentration of half-maximal effect
# Summary of the method: as §1
# [4] = qHTS of pediatric cancer cell lines to identify multiple opportunities for drug repurposing: Confirmatory screen for OHS-50 cells (AID 1347128);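 note: compound exposure lasted 48 h at 37 degrees C; nearly all actives have a fitted effect of over 55% in size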; note: potency is the fitted concentration of half-maximal effect
# Summary of the method: as §1
# [5] = qHTS of pediatric cancer cell lines to identify multiple opportunities for drug repurposing: Confirmatory screen for SK-N-SH cells (AID 1347129);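 note: cells exposed to compound for 48 h before viability read; nearly all actives have a fitted effect of over 60% in size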; note: potency is the fitted concentration of half-maximal effect
# Summary of the method: as §1
# [6] = biological target: N-terminal Xaa-Pro-Lys N-methyltransferase 1 (Homo sapiens) (UniProt Q9BV86); assay: qHTS Assay for Inhibitors of N-terminal methyltransferase 1 (NTMT1): LOPAC validation of the NTMT1 SAHH-coupled ThioGlo3 Assay (AID 1347143);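 note: SAH from peptide methylation measured as thiol fluorescence via SAHH coupling and ThioGlo3; nearly all actives have a fitted effect of over 70% in size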; note: potency is the fitted concentration of half-maximal effect
# N-terminal Xaa-Pro-Lys N-methyltransferase 1 (Homo sapiens), sequence (Q9BV86 whole entry, looked up): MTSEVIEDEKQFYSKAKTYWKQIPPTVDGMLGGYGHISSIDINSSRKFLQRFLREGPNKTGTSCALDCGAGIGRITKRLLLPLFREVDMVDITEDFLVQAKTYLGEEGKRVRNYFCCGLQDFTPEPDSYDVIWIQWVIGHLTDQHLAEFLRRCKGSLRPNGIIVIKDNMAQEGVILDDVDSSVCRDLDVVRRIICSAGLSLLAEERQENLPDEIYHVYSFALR
# Summary of the method: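 NTMT1 125nM + cpds (various conc.), 1 min RT; add SAM 100uM/SAHH 10uM/ThioGlo3 15uM (addition mix). SAHH-coupled thiol detection, Ex340/Em450, t0 and 30 min RT; signal normalized to background. LOPAC 1280-cpd pilot.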
# [7] = test system: Zika virus NS2B-NS3 protease (unlinked); assay: Optimization of GU AMC qHTS for Zika virus inhibitors: Unlinked NS2B-NS3 protease assay (AID 1347151); note: nearly all actives have a fitted effect of over 80% in size; note: potency is the fitted concentration of half-maximal effect
# Summary of the method: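 In this qHTS, compounds acted on 25 nM unlinked Zika NS2B–NS3 in pH 8.0 Tris/Tween buffer. Cleavage of an AMC peptide ran 15 min at room temperature, to about 20% conversion.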
# [8] = test system: Zika virus NS2B-NS3 protease; assay: Primary screen GU AMC qHTS for Zika virus inhibitors (AID 1347154); note: nearly all actives have a fitted effect of over 70% in size; note: potency is the fitted concentration of half-maximal effect
# Summary of the method: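 Fluorogenic AMC-substrate cleavage by noncovalent NS2B-NS3 protease complex (25 nM, pH 8.0 Tris buffer with Tween 20) followed for 15 minutes at room temperature (~20% conversion). Percent inhibition from ex340/em450 signal change, fitted by 4-parameter Hill equation.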
# [9] = test system: Zika virus NS2B-NS3 protease (unlinked complex); assay: Primary screen GU Rhodamine qHTS for Zika virus inhibitors: Unlinked NS2B-NS3 protease assay (AID 1347159); note: nearly all actives have a fitted effect of over 60% in size
# Summary of the method: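 In dose–response format, inhibition of unlinked protease (25 nM) was measured with 1.5 microM bis-peptide Rhodamine110 substrate. Aprotinin served as the intraplate control.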
# [10] = qHTS to identify inhibitors of the type 1 interferon - major histocompatibility complex class I in skeletal muscle: primary screen against the NCATS Pharmaceutical Collection (AID 1347407);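 note: luminescence of HiBiT knocked into endogenous HLA-B as interferon-induced MHC class I level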
# Summary of the method: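 A qHTS format is used: 8-point, 1:5 compound series with 46 uM top final concentration, applied alongside 4 ng/ml IFN-beta to HLA-B*08:01-HiBiT knock-in myoblasts. Luminescence is measured after 24 h treatment.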
# [11] = Confirmatory screen GU Rhodamine qHTS for Zika virus inhibitors qHTS (AID 1347157); note: nearly all actives have a fitted effect of over 70% in size
# Summary of the method: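 A qHTS format was used, with compound concentrations ranging up to 114 microM. Each compound was preincubated with 25 nM NS2B-NS3 protease, and the substrate was then added at 1.5 microM. Curves were fitted with a 4-parameter Hill model.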
# [12] = Confirmatory screen NINDS Rhodamine qHTS for Zika virus inhibitors (AID 1347161);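 note: purified Zika NS2B-NS3 protease with linked NS2B cofactor domain and Rhodamine110 peptide substrate; nearly all actives have a fitted effect of over 60% in size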
# Summary of the method: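 Rhodamine110-peptide cleavage (1.5 µM substrate) by 25 nM linked NS2B-NS3 enzyme at pH 8.0 (Tris, Tween 20), after 15 min RT preincubation with compounds; 15-min fluorescence change normalized to controls and Hill-fitted.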
# [13] = Tertiary RLuc qRT-PCR qHTS assay for Zika virus inhibitors (AID 1347169); note: top concentration of the series differs between compounds; nearly all actives have a fitted effect of over 55% in size
# Summary of the method: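 Inhibition of ZIKV-RLuc replication in Vero cells, read as Renilla luminescence 1-1.5 hrs after live-cell substrate addition, following 48-72 hrs infection at MOI 1-2 in presence of compound.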
# [14] = test system: Zika virus NS2B-NS3 protease (linked construct); assay: Confirmatory screen NINDS AMC qHTS for Zika virus inhibitors (AID 1347152); note: potency is the fitted concentration of half-maximal effect; nearly all actives have a fitted effect of over 70% in size
# Summary of the method: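 Concentration-response confirmation used the NINDS linked protease (NS2B hydrophilic domain joined to NS3 protease domain), 1 nM, with a 15-min compound preincubation. Substrate, Nle-KRR-AMC at 10 microM, was read by UV fluorescence before and after 15 min.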
# [15] = Vero cells viability qHTS for Zika virus inhibitors (AID 1347167)
# Summary of the method: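 Luminescent ATP readout (CellTiter Glo) after 30 min at 37 degrees C gives viability; cells in DMEM + 4% FBS were treated 24 to 48 hours with compound, following overnight attachment.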
# [16] = test system: Zika virus NS2B-NS3 protease (unlinked complex); assay: Confirmatory screen GU AMC qHTS for Zika virus inhibitors (AID 1347153)
# Summary of the method: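 Unlinked NS2B-NS3 complex (25 nM) in 10 mM Tris-HCl pH 8.0, 0.01% Tween 20 preincubated 15 min with compound, then 10 microM Bz-Nle-KRR-AMC (Km 18.3 µM). Fluorescence change over 15 min, normalized, Hill-fitted.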
# [17] = biological target: Lysine-specific demethylase 5B (Homo sapiens) (UniProt Q9UGL1); assay: Optimization screen for KDM5B Histone Demethylases FDH coupled qHTS against the LOPAC library (AID 1347166); conditions: KDM5B demethylation, FDH-coupled NADH fluorescence (FDH is formaldehyde dehydrogenase); at 57.5 µM (top of the series)
# Lysine-specific demethylase 5B (Homo sapiens), sequence (Q9UGL1 whole entry, looked up): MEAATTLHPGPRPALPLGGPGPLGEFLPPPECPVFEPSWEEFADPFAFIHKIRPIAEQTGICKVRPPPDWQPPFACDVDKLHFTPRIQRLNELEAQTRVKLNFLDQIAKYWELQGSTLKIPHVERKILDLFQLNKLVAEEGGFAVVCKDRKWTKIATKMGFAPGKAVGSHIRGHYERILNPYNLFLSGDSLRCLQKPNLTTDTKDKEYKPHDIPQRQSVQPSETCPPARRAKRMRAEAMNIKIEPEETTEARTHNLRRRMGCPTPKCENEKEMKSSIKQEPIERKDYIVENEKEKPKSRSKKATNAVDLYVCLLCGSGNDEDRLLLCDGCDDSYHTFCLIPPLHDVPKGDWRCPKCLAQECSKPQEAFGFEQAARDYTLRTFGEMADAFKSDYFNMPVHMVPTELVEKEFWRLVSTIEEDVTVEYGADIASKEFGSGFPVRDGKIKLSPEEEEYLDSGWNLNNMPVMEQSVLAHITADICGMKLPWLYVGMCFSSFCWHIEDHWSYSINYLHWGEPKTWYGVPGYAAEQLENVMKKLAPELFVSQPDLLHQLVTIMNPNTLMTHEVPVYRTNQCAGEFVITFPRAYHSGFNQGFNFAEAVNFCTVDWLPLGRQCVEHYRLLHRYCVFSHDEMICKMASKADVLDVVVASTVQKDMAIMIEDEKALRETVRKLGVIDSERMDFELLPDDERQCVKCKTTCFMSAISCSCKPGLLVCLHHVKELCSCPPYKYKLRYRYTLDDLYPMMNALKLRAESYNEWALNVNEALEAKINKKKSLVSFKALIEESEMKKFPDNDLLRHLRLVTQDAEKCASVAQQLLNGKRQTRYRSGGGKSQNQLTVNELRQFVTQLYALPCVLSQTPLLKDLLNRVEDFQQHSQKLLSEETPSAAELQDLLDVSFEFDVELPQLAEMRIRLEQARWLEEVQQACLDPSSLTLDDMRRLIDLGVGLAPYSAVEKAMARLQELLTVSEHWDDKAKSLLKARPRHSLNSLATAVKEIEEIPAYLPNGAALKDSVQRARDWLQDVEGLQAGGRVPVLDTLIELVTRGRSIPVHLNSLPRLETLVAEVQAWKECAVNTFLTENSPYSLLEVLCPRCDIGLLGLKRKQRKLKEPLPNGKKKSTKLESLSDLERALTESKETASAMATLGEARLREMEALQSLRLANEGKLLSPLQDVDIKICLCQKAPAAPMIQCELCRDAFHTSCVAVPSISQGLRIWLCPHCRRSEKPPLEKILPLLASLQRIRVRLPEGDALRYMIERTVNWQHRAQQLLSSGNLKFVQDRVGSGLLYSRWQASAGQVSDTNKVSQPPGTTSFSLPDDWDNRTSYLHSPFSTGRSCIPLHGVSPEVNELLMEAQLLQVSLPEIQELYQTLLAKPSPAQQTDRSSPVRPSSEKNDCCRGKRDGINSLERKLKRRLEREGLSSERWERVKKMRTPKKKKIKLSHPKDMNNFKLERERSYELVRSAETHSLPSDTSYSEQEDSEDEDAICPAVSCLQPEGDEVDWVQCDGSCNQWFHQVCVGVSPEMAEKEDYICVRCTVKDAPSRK
# Summary of the method: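 KDM5BDeltaAP (200nM final) in 50mM HEPES pH 7.5, 0.01% Tween-20 was preincubated with compound for 10 min at room temperature. A substrate mix of 12.5uM H3K4Me3, 25uM a-ketoglutarate, ascorbate, Fe2+, NAD+ and formaldehyde dehydrogenase was then added. NADH fluorescence (340/450 nm) was read initially and after 30 min.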
smiles,measurement,setting,value
CNS(=O)(=O)CCc1ccc2[nH]cc(C3CCN(C)CC3)c2c1,Potency,[1],inactive
same,Potency,[2],inactive
same,Potency,[3],inactive
same,Potency,[4],inactive
same,Potency,[5],inactive
same,Potency,[6],inactive
same,Potency,[7],inactive
same,Potency,[8],inactive
same,Potency,[9],inactive
same,Potency,[10],inactive
Nc1nc(N)nc(-c2cc(Cl)ccc2Cl)n1,Potency,[1],inactive
same,Potency,[2],inactive
same,Potency,[3],inactive
same,Potency,[4],inactive
same,Potency,[5],inactive
same,Potency,[8],inactive
same,Potency,[10],inactive
O=C(NCC1CN(c2ccc(N3CCOCC3=O)cc2)C(=O)O1)c1ccc(Cl)s1 (configuration not stated),Potency,[1],inactive
same,Potency,[2],inactive
same,Potency,[5],inactive
same,Potency,[8],inactive
same,Potency,[9],inactive
same,Potency,[10],inactive
COc1ccc(-c2ccc3cc(C(=O)O)ccc3c2)cc1C12CC3CC(CC(C3)C1)C2,Potency,[1],inactive
same,Potency,[5],inactive
same,Potency,[8],inactive
same,outcome,[11],inactive
same,Potency,[12],inactive
same,"activity change, negative = inhibition",[13],-1.33% [at 5.25 µM]
same,Potency,[10],inactive
COc1cc(NCc2ccc3nc(N)nc(N)c3c2C)cc(OC)c1OC,Potency,[2],4.65 µM (active)
same,Potency,[3],10.4 µM (active)
same,Potency,[4],3.69 µM (active)
same,Potency,[5],4.69 µM (active)
same,Potency,[14],24.1 µM (active)
same,Potency,[12],inactive
same,Potency,[15],inactive
CCOC(=O)[C@H](CCc1ccccc1)N[C@H]1CCc2ccccc2N(CC(=O)O)C1=O,Potency,[8],inactive
Cc1ncc([N+](=O)[O-])n1CCO,Potency,[8],inactive
O=C(O)CCn1c2c(c3ccccc31)C[C@H](NS(=O)(=O)c1ccc(F)cc1)CC2,Potency,[8],inactive
COc1nc(N)nc2c1ncn2[C@@H]1O[C@H](CO)[C@@H](O)[C@@H]1O,Potency,[3],inactive
same,Potency,[4],inactive
same,Potency,[5],inactive
same,Potency,[8],inactive
same,Potency,[10],inactive
OCc1ccc(-c2nn(Cc3ccccc3)c3ccccc23)o1,Potency,[6],28.2 µM (active)
same,Potency,[7],23.8 µM (active)
same,Potency,[14],24.1 µM (active)
same,Potency,[16],24.1 µM (active)
same,Potency,[8],30.4 µM (active)
same,Potency,[15],inactive
CCn1cc(C(=O)O)c(=O)c2cc(F)c(N3CCN(C)CC3)cc21,Potency,[8],inactive
CN1CCN(c2c(F)cc3c(=O)c(C(=O)O)cn(CCF)c3c2F)CC1,Potency,[8],inactive
CCCCOc1ccc(CC(=O)NO)cc1,Potency,[3],inactive
same,Potency,[4],inactive
same,Potency,[5],inactive
same,Potency,[8],inactive
same,Potency,[10],inactive
COc1cc2nc(N3CCCN(C)CC3)nc(NC3CCN(Cc4ccccc4)CC3)c2cc1OC,Potency,[2],0.147 µM (active)
same,Potency,[4],18.5 µM (active)
same,Potency,[5],8.33 µM (active)
same,Potency,[6],inactive
same,Potency,[7],21.2 µM (active)
same,Potency,[8],27.1 µM (active)
Oc1c(Cl)cc(Cl)c2cccnc12,Potency,[2],18.5 µM (active)
same,Potency,[5],20.9 µM (active)
same,Potency,[8],inactive
same,Potency,[10],inactive
CCN1CCCC1CNC(=O)c1cc(S(N)(=O)=O)ccc1OC (configuration not stated),Potency,[6],56.2 µM (active)
same,Potency,[7],inactive
same,Potency,[8],inactive
same,"activity, negative = inhibition",[17],2.22%
